Inconclusive results are not listed. Entries that show only a call come without a potency. Active and inactive are the calls of the source. Calls follow the shape of the dose curve; as a rule, active = well fitted inhibition curve with a large enough effect; inconclusive = small, poorly fitted or top-dose-only effect, or effect the other way; inactive = no such curve, though single readings can be large or run the other way.

The experiment can be described thus: Concentration response confirmation VP16 counterscreen for inhibitors of ROR gamma transcriptional activity. Also: nearly all actives have a fitted effect of over 70% in size. The gist of the method:
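Luciferase counterscreen: UAS-driven Photinus reporter in S2 cells expressing copper-inducible Gal4-VP16 fusion, 600 cells/well. Induced with copper sulfate (700 uM final) 1 hr after compound, incubated 20 hr at ambient temperature before luminescence detection.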
On the technique in general: Counterscreens check selectivity or assay interference.
Potency is read from the fitted curve at half-maximal effect.

On to `O=C(NCC1CCCO1)C(C(=O)c1ccccc1)n1ccccc1=O` (stereo not drawn), for which the Potency entry is “inactive”.

Turning to `COc1ccc(-c2cc(-c3ccccc3)n[nH]2)c(O)c1`, the Potency was 19.9 µM (active).

Consider `Cc1ccc2nc(-c3ccc(NC(=O)COC(=O)c4ccc(=O)[nH]c4)cc3)sc2c1`, for which the Potency is 12.5 µM (active).

For the compound `COCCC1CCCCN1C(=O)c1cc(COc2ccc(-n3cncn3)cc2)on1` (stereo not drawn), the Potency is 19.9 µM (active).

For `O=C(COc1ccccc1)NNc1nc2c(F)cccc2s1`, the Potency result is “inactive”.

Turning to `CCOc1ncccc1C(=O)OCC(=O)Nc1ccc(-c2nc3ccc(C)cc3s2)cc1`, the Potency was 3.53 µM (active).

Turning to `O=C(CSc1n[nH]c(=O)n1-c1ccc2c(c1)OCCO2)Nc1ccccc1`, the Potency result was “inactive”.

For the compound `COc1ccc(C(=O)Nc2ccc(NC(=O)c3cccs3)cn2)cc1`, the Potency result was “inactive”.

Turning to `O=C(c1cc(-c2ccc(Cl)cc2)n[nH]1)N1CCc2ccccc2C1`, the Potency entry was “inactive”.

As to `c1ccc(Cn2c(-c3ccccc3)c[n+]3c2SCCC3)cc1`, the Potency entry was “inactive”.

Regarding `COc1cc(CNS(=O)(=O)c2ccc3c(c2)CC(C)N3C(=O)C2CCC2)cc(OC)c1OC` (stereo not drawn), the Potency is 9.96 µM (active).

With `CNC(=O)NC(=O)CSc1nc2cc(C(=O)OC)ccc2c(=O)n1-c1ccccc1`, the Potency was 25 µM (active).

Regarding `COc1ccc(-c2nc(CS(=O)(=O)CC(=O)NCCc3ccc(C)cc3)c(C)o2)cc1`, the Potency entry is “inactive”.

Consider `CCOC(=O)Cn1c(CN2CCc3ccccc3C2)nc2c1c(=O)n(C)c(=O)n2C`, for which the Potency was 3.15 µM (active).

For `COCC1CCCCN1C(=O)c1cc(COc2ccc3ncccc3c2)on1` (stereo not drawn), the Potency was 7.05 µM (active).

Regarding `CCn1cc(C(=O)O)c(=O)c2cnc(N3CCN(C(=S)NC(=O)c4ccccc4)CC3)nc21`, the Potency result is “inactive”.

Regarding `Cc1ccc2nc(-c3ccc(NC(=O)COC(=O)c4ccc([N+](=O)[O-])o4)cc3)sc2c1`, the Potency is 3.53 µM (active).

On to `COC(=O)c1ccc2nc(Nc3nc4ccc(F)cc4s3)sc2c1`, for which the Potency is 5.6 µM (active).

For `COc1ccc(C(=O)Nc2scc(-c3ccc(Cl)cc3Cl)c2C(N)=O)cc1`, the Potency result was “inactive”.

Regarding `CCOc1cccc(-c2cc(-c3n[nH]c(=S)n3CC)c3ccccc3n2)c1`, the Potency entry is “inactive”.

For the compound `Cn1nccc1C(=O)NC1CCCc2c1cnn2-c1ccc(F)cc1F` (stereo not drawn), the Potency is 1.58 µM (active).

With `CCn1nc(C)c(CN2CCC(n3nccc3NC(=O)c3ccc4c(c3)OCO4)CC2)c1C`, the Potency result was “inactive”.

For the compound `CC(C)(C)S(=O)(=O)c1cnc2c(-c3ccc(F)cc3)cnn2c1N`, the Potency is 12.5 µM (active).

With `COc1cccc(CNS(=O)(=O)c2ccc3c(c2)CCN3C(=O)C2CC2)c1`, the Potency entry is “inactive”.

`COC1CCN(C(=O)c2cc(COc3ccc(-n4cncn4)cc3)on2)CC1`: the Potency result is “inactive”.

Take `CCCCCCn1ccc(=N)cc1`: the Potency was 11.2 µM (active).

Turning to `Cc1ccccc1C(=O)OC1OC(=O)C(Cl)=C1Nc1ccccc1` (stereo not drawn), the Potency entry is “inactive”.

As to `CCN(CC)c1ccc2cc(-c3nc4ccccc4[nH]3)c(=O)oc2c1`, the Potency was 9.96 µM (active).

As to `O=[N+]([O-])c1ccccc1/C=C/C=N/n1c(-c2ccccc2)n[nH]c1=S`, the Potency result is “inactive”.

For `O=C(CCCOc1ccccc1)Nc1nc2ccccc2[nH]1`, the Potency entry was “inactive”.

Regarding `COC1CCCCC1Nc1cc(C)ccc1C` (stereo not drawn), the Potency entry was “inactive”.

For the compound `O=C1CC(c2ccc(F)cc2)CC(O)=C1C1NCCc2ccccc21` (stereo not drawn), the Potency result is “inactive”.

Regarding `Cc1nc2c(-c3ccccc3)cnn2c(N)c1-c1ccccc1`, the Potency was 11.2 µM (active).

(Values after PubChem BioAssay AID2763 (National Center for Advancing Translational Sciences (NCATS), 2010).)
